The values that follow come from PubChem BioAssay AID720536 (National Center for Advancing Translational Sciences (NCATS), 2013).

The whole screen tested about 1,600 compounds, of which about 650 (41%) were called active. Roughly 39% stayed inconclusive and do not appear here. The call rests on the fitted dose curve; in most records, active means well fitted inhibition curve with a large enough effect; inconclusive means small, poorly fitted or top-dose-only effect; inactive means no such curve, though single readings can be large or run the other way. So high a share suggests a set chosen from earlier hits. The entries come from a sample that favours actives as a whole.
Potency means the concentration at half of the fitted maximal effect.

The test can be described thus: qHTS for Inhibitors of TGF-b: CCL64 Cells Orthogonal Assay for Cherry Picks. Further: nearly all actives have a fitted effect of over 65% in size.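 On activity, negative = inhibition: 0% = stimulated DMSO wells and full inhibition = unstimulated wells without TGF-beta.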 The note with it: CCL64 CAGA-GFP reporter, TGF-b stimulated, GFP fluorescence, 18 h; series mostly up to 46.1 µM; activity, negative = inhibition: at the top concentration. An outline of the steps: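 Readout was total-well GFP fluorescence from summed single-cell values after 18 h TGF-beta stimulation (500 pg/mL) of CCL64 CAGA-GFP cells in 1% FBS, compounds added 2 h after plating. Normalized to unstimulated and stimulated-DMSO wells; curves classified by fit quality and efficacy.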
On to `COc1ccc(CC(=O)Nc2ccccc2NC(=O)c2ccco2)cc1OC`, for which the “activity, negative = inhibition” value was -5.76% (inactive).

Regarding `CN(C)c1nc(N)nc(CSc2nnnn2-c2cccc3ccccc23)n1`, the “activity, negative = inhibition” value is 7.15% (inactive).

In the case of `Cn1c(=O)n(C)c2cc(S(=O)(=O)N3CCCc4ccccc43)ccc21`, the “activity, negative = inhibition” value is 1.1% (inactive).

Consider `COc1cc(NC(=O)c2ccccc2NS(=O)(=O)c2ccc(Cl)s2)cc(OC)c1`, for which the Potency is 4.61 µM (active).

For `c1ccc2cc3c(NCCN4CCOCC4)ccnc3cc2c1`, the Potency is 13 µM (active).

In the case of `OCC1OC(n2cnc3c(N4CCCC4)ncnc32)C(O)C1O` (stereo not given), the “activity, negative = inhibition” value was 1.41% (inactive).

For `O=[N+]([O-])c1ccccc1S(=O)(=O)Nc1cccc2cccnc12`, the Potency is 8.2 µM (active).

As for `CCOC(=O)C1=C(N)N(c2ccc(C)cc2)C2=C(C(=O)CCC2)C1c1cccs1` (stereo not given), the Potency is 23.1 µM (active).

As for `CC(=NNC(=S)N1CCCCCC1)c1ccccn1`, the Potency was 4.11 µM (active).

As for `COc1ccc2nc(N3CCN(C(=O)c4ccc([N+](=O)[O-])o4)CC3)sc2c1`, the “activity, negative = inhibition” value is -29.7% (inactive).

Take `COc1c(C(C)C)oc2cc3oc(=O)ccc3cc12`: the “activity, negative = inhibition” value was 2.12% (inactive).

Consider `CC(=O)c1ccc(-c2cnc3c(NC=O)cc(-c4cccc(NS(C)(=O)=O)c4)cn23)cc1`, for which the Potency is 5.17 µM (active).

As for `Cc1ccc(C)c(S(=O)(=O)N2CCN(CC(=O)Nc3ccc([N+](=O)[O-])cc3)CC2)c1`, the “activity, negative = inhibition” value is -18.2% (inactive).

On to `O=C(CCC(=O)N1CCN(S(=O)(=O)c2ccc(Cl)cc2)CC1)NCc1cccc(C(F)(F)F)c1`, for which the “activity, negative = inhibition” value was -42.6% (inactive).

Take `OCCCNc1nccc(-c2cc(Nc3cccc(Cl)c3)ncn2)n1`: the Potency is 1.3 µM (active).

For the compound `Fc1cc(F)c2nc(Nc3nc4c(F)cccc4s3)sc2c1`, the “activity, negative = inhibition” value is -1.33% (inactive).

As for `COc1cc(NC(=O)c2[nH]cnc2C(N)=O)cc(C(=O)Nc2cccc(C(F)(F)F)c2)c1`, the Potency was 9.2 µM (active).

In the case of `O=C(/C(=C/c1cccc(Cl)c1)c1nc2ccccc2[nH]1)c1ccccc1`, the Potency is 4.61 µM (active).

For `O=C(Nc1ccc(Br)cn1)c1ccc([N+](=O)[O-])o1`, the Potency was 13 µM (active).

Take `COc1cccc(CNc2nc(NCc3ccccc3OC)nc3ccsc23)c1`: the Potency is 18.4 µM (active).
